Experimental data: PubChem BioAssay AID689 (Sanford-Burnham Center for Chemical Genomics, 2007)
In all, about 62,000 compounds went through this assay and about 80 (0.1%) were called active. The rule behind the calls is not given here. Not all results are given here. Potency and affinity values are given separately.

Each compound was assayed against Ephrin type-A receptor 4 (Mus musculus) (UniProt Q03137) (assay: EphA4 ligand-binding antagonists – biochemical, colorimetric, mouse EphA4, primary screen (AID 689)). Conditions: EphA4-AP binding to KYL peptide, pNPP A405, at 10 µM, stronger effect = higher value.
Chain of Ephrin type-A receptor 4 (Mus musculus) (Q03137 whole entry, looked up): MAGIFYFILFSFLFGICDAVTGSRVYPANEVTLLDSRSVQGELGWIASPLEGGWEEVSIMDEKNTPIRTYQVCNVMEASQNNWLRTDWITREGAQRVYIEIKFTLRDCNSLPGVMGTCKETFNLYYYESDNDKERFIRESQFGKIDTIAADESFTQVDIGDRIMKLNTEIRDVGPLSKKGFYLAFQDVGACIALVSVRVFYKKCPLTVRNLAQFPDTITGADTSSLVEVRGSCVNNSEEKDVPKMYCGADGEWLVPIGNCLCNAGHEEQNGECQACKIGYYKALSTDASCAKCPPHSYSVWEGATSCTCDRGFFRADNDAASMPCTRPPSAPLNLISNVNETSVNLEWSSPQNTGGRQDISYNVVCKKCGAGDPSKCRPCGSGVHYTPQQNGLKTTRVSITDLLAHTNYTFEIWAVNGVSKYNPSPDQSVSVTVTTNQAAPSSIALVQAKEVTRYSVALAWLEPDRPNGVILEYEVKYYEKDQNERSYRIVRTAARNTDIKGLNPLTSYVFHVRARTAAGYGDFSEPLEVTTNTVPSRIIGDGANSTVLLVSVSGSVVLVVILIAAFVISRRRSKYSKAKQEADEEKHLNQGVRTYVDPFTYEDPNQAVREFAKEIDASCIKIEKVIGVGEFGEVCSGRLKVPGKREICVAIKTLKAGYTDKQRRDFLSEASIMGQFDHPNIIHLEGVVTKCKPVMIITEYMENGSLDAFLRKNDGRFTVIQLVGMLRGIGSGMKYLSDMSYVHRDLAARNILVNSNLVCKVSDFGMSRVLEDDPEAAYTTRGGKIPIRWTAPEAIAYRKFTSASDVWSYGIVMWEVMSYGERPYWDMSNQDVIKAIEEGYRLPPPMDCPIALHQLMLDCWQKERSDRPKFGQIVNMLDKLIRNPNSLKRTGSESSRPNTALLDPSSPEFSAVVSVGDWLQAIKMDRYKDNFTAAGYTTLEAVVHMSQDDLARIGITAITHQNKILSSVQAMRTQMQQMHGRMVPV

inhibition, inactive:
Cc1occc1-c1nnc(SCC(=O)c2c[nH]c3ccccc23)n1C 0.9%, Cc1cccc(C)c1NC(=O)CSc1nnc(-c2ccoc2C)n1C -4.3%, Cn1c(SCC(=O)NC2CCCC2)nc2cccnc21 -0.5%, Cc1c(C(=O)NCCc2ccccc2)oc2ccc(S(=O)(=O)N3CCC4(CC3)OCCO4)cc12 -4.2%, Cc1cc2cc(CNC(=O)C3CC3)ccc2n1C -5.8%, COc1ccc(CNC(=O)c2ccc(S(=O)(=O)N3CCCC3)cc2)cc1OC -5.4%, COc1ccccc1NC(=O)Cc1csc(N)n1 3.7%, CCCCN(CCCC)c1nc2ccccc2nc1C(C#N)C(=O)NCCCOC (stereo unspecified) 13.6%, CCCCN(C)C/C(O)=C(\C#N)c1nc(-c2ccccc2)cs1 -4.9%, Cc1c(NC(=O)c2ccc(CSc3ccc(Cl)cc3)cc2)c(=O)n(-c2ccccc2)n1C -7.2% [this sample at 5 µg/mL], Cc1ccc2c3c1C(=O)C(=O)N3C(C)(C)CC2C (stereo unspecified) -4.8%, O=C(COc1ccc(Cl)cc1)N(c1ccccc1)c1ccccc1 5.1% [this sample at 5 µg/mL], Cc1cccc(OCC(=O)N/N=C/c2cn[nH]c2-c2ccc(Cl)c(Cl)c2)c1 -6.5%, CCOC(=O)c1c(C)nc2c(c1-c1ccccc1)C(=O)c1ccccc1-2 -4.1%, CCOC(=O)c1ccc(COC(=O)c2ccc3c(c2)-c2ccccc2C3=O)cc1 -10.7%, CC(CCc1ccccc1)NC(=O)c1cncc(Br)c1 (stereo unspecified) 1.4%, CCOC(=O)c1c(C)oc2c1c1c(c3ccccc32)OCN(Cc2ccccn2)C1 4.9%, CCOC(=O)c1c(C)oc2c1c(C=NCC1CCCO1)c(O)c1ccccc12 (stereo unspecified) -5.6%, Cn1c(NCc2c[nH]c3ccccc23)nc2ccccc21 -8.4%, CCOC(=O)c1csc(NC(=O)CSc2nnnn2CC)n1 -8.3%, Cc1ccc(S(=O)(=O)N2CCSC2c2ccco2)cc1 (stereo unspecified) -2%, CCOCCCn1c(SCC(=O)NCc2ccco2)nc2c(sc3ccccc32)c1=O 7.8%, Oc1c(C(Nc2ccccn2)c2ccccn2)ccc2cccnc12 (stereo unspecified) 6.9%, Cc1ccc2ccc(C(Nc3ccccn3)c3ccccc3)c(O)c2n1 (stereo unspecified) 18.4%, CC(=NCCc1ccccc1)C1=C(O)CCC1=O -2.3%, COc1ccccc1NC(=O)CSc1nnc(-c2ccco2)n1Cc1ccco1 -25.5%, COc1cccc(-c2nnc3sc(-c4ccccn4)nn23)c1 -6.2%, Cn1c(=O)oc2cc(S(=O)(=O)N3CCN(c4cccc(Cl)c4)CC3)ccc21 -5.3%, O=C1/C(=C/c2ccc(I)o2)SC(=S)N1Cc1ccccc1 -12.6% [this sample at 5 µg/mL], Cc1ccc(/C=C2\SC(=S)N(Cc3ccccc3)C2=O)o1 -10.8%, O=C(c1coc(=O)c(Br)c1)N1CCCc2ccccc21 21.7%, CC1(C)CC(NC(=O)c2coc(=O)c(Br)c2)CC(C)(C)N1 -9.8%, O=C(CSCc1ccccc1Cl)NNC(=S)Nc1ccccc1 -12.3%, O=C1/C(=C/c2ccc(F)cc2)SC(=S)N1Nc1ncc(C(F)(F)F)cc1Cl -6.5%, COc1cc(/C=C2\SC(=S)N(Nc3ncc(C(F)(F)F)cc3Cl)C2=O)ccc1O 46.2%, CCOc1cc(/C=C2\SC(=S)N(Nc3ccccc3)C2=O)ccc1O 16.9%, COc1cc(/C=C2/SC(=S)N(CC(=O)Nc3cccc(C(=O)O)c3)C2=O)cc(OC)c1OC -3.5% [this sample at 5 µg/mL], CC(=O)NCCNC(=O)[C@H](Cc1ccccc1)NC(=O)c1cccs1 -9%, CC1CC(C)CN(CC(C)(C)NS(=O)(=O)c2ccc(Cl)cc2)C1 (stereo unspecified) -13.3%, CC(C)C1Cc2c(C#N)c(N)n(C)c(=S)c2CO1 (stereo unspecified) -8%, CCC1(C)Cc2c(C#N)c(N)sc(=S)c2CO1 (stereo unspecified) 44.1%, O=C1NC(=S)N(c2ccc(F)cc2)C(=O)C1=Cc1ccc([N+](=O)[O-])s1 31.5% [this sample at 5 µg/mL], CCSc1nnc(-c2ccncc2)o1 -3%, O=C(O)CSc1nnc(-c2ccccc2)o1 -16.7%, COC(=O)c1cccnc1NC(=S)NNC(=O)c1ccncc1 1.4%, CC1=NN(c2ccc(Br)cc2)C(=O)/C1=C/c1cccs1 -1.8%, O=C1N=C(c2ccccc2)S/C1=C\c1cccs1 5.5%, CCCCC(=O)Nc1cccc(NC(=O)c2ccc(Br)cc2)c1 -0.2%, Cc1cc(C)c2nc(N3CCN(C)CC3)c(C#N)cc2c1 8.1%, Cc1cc(C)c2nc(N3CCCN(C(=O)c4cnccn4)CC3)c(C#N)cc2c1 11.5%, Cc1ccc(N2CCCn3c2nc2c3c(=O)n(CCN3CCOCC3)c(=O)n2C)cc1 -11%, N=c1oc2ccccc2cc1-c1nc2ccccc2c(=O)[nH]1 5.9%, O=C(/C=C/c1ccc(OCc2ccccc2)cc1)c1ccc(Br)cc1 -5.6% [this sample at 5 µg/mL], O=C(/C=C/c1ccc(OCc2ccccc2)cc1)c1cccc(Br)c1 14.7% [this sample at 5 µg/mL], CC(C)(C)C1=C(C#N)C(c2ccc3c(c2)OCO3)C(C#N)=C(N)O1 (stereo unspecified) 5%, CCC1=NN2C(=N)/C(=C/c3ccc(OCc4ccccc4)cc3)C(=O)N=C2S1 0.6% [this sample at 5 µg/mL]
